The values that follow come from PubChem BioAssay (NCI).

The panel holds about 79,000 compounds, 15% with a hit somewhere; the sample as a whole holds those more often. Values without a mark were called inactive. The source made the active and inactive calls. Rule as the data show it: active = growth inhibition above about 70%; inactive = the rest.

A short description of the first assay: NCI Yeast Anticancer Drug Screen. Data for the mec2-1 strain (AID 157). The settings on record: S. cerevisiae mec2-1 strain, at 50.0 µM (retest, dose inferred, filed as 5.0), stronger effect = higher value. Summed up:
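Compounds were applied to mec2-1 yeast cells. Their growth was then compared with that of vehicle-treated cultures to give growth inhibition.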
Consider `CCCCCCCCCCS(=O)(=O)Nc1ccc(C(=O)NN)cc1`, for which the growth inhibition was 48%.
As to `ON(C(=Nc1ccc(Cl)cc1)c1ccccc1)c1ccccc1`, the growth inhibition is 99% (active).
As for `Cc1ccc(-c2c(N)[n+]([O-])c3ccccc3[n+]2[O-])cc1`, the growth inhibition was 99% (active).
As for `NC(=O)C12OC3CC(CC(C3)O1)O2`, the growth inhibition is -17%.
`C=C(C)[P+](C)(c1ccccc1)c1ccccc1`: the growth inhibition is 6%.
Consider `CCC(C)SC1SCC2C(=O)N(C)C3(CC3C)C(=O)OCC(NC(=O)c3nc4ccccc4cc3O)C(=O)NC(C)C(=O)N(C)C1C(=O)N(C)C1(CC1C)C(=O)OCC(NC(=O)c1nc3ccccc3cc1O)C(=O)NC(C)C(=O)N2C` (stereo not given), for which the growth inhibition was 92% (active).
Turning to `COc1ccc2ccc(=O)oc2c1CC=C(C)C`, the growth inhibition was 99% (active).
For `O=c1ccn(C2OC(COC(c3ccccc3)(c3ccccc3)c3ccccc3)C(O)C2O)c(=O)[nH]1` (stereo not given), the growth inhibition is 99% (active).
For the compound `O=C1C(=O)C(Cc2ccccc2)(c2ccccc2)C(=O)N1c1ccccc1` (stereo not given), the growth inhibition is 59%.
On to `CCC(O)C(O)(c1ccccc1)c1nc2ccccc2s1` (stereo not given), for which the growth inhibition is 11%.
Regarding `c1ccc(-n2ncc3ccc4cccn4c32)cc1`, the growth inhibition was 9%.
With `O=C(c1ccc([N+](=O)[O-])cc1)C(Br)C(Br)c1ccnc2ccccc12` (stereo not given), the growth inhibition was 63%.
`[Cl][Sn]1([Cl])[CH2]CC[CH2][Sn]([Cl])([Cl])[CH2]CC[CH2][Sn]([Cl])([Cl])[CH2]CC[CH2][Sn]([Cl])([Cl])[CH2]CC[CH2]1`: the growth inhibition is 63%.
As for `Nc1ccc(O)c(=O)cc1`, the growth inhibition was 11%.
With `CC(C)c1cc(C(=O)[O-])c(O)c(C(C)C)c1.CC(C)c1cc(C(=O)[O-])c(O)c(C(C)C)c1.CC(C)c1cc(C(=O)[O-])c(O)c(C(C)C)c1.CC(C)c1cc(C(=O)[O-])c(O)c(C(C)C)c1.CC(C)c1cc(C(=O)[O-])c(O)c(C(C)C)c1.CC(C)c1cc(C(=O)[O-])c(O)c(C(C)C)c1.[Cu+2].[Mn+2].[Mn+2]`, the growth inhibition is 57%.
Consider `CC1=C(C(=O)Nc2cccc(C(F)(F)F)c2)C(c2ccccc2F)C(C(=O)Nc2cccc(C(F)(F)F)c2)=C(C)N1`, for which the growth inhibition is 46%.
For `O=C(c1ccccc1)C(C(=O)c1ccccc1)c1ccc2ccccc2n1`, the growth inhibition is -4%.
`NC(=S)N1N=C2c3ccccc3CC[C@H]2[C@@H]1c1cccs1`: the growth inhibition is 40%.
Take `O=CC(O)CN1CCCC1` (stereo not given): the growth inhibition is 14%.
Consider `CCCCCN(CCCCC)CC(C)(C)C(O)c1ccc(OC)c2ccccc12` (stereo not given), for which the growth inhibition is 18%.
Turning to `CSC(=S)n1nc(-c2cccs2)c(N=Nc2ccccc2)c1C(F)(F)F`, the growth inhibition was 98% (active).
For the compound `CC(O)C1CCCC[N+]1(C)C` (stereo not given), the growth inhibition is 8%.
On the same count and under the same terms, under `CCCCCCCCCCCC(=O)N(CCOC(=O)c1ccco1)CCOC(=O)c1ccco1` stands 99% (active); under `CCOC(=O)NC(=S)Nc1ccsc1`, -1%.
`O=C(O)c1ccc(C(O)(c2ccccc2)c2ccccc2)cc1`: the growth inhibition is 95% (active).
With `N#CSCCSCc1ccc(Cl)cc1`, the growth inhibition was 99% (active).
Still for that read-out and setting: under `CN(/N=C\c1ccc(Cl)cc1)C(c1ccc(Cl)cc1)N(C)/N=C/c1ccc(Cl)cc1` (stereo not given) stands 84% (active); under `CC(C)(C)[Si](C)(C)OCC1OC(n2cc(I)c(N)nc2=O)C(O[Si](C)(C)C(C)(C)C)C1O[Si](C)(C)C(C)(C)C` (stereo not given), 98% (active); under `O=C1C(=O)c2cc(Br)cc([N+](=O)[O-])c2-c2ccc(Br)cc21`, 96% (active).
On the same count and under the same terms, the figure for `C(=NCCc1ccccc1)c1ccccc1B1OB(c2ccccc2C=NCCc2ccccc2)OB(c2ccccc2C=NCCc2ccccc2)O1` is 100% (active); for `O=[N+]([O-])c1ccc(-c2ccccc2Cl)c([N+](=O)[O-])c1` it is 92% (active); for `CC12CCC(=O)C=C1CCC1C2CCC2(C)C(c3cnc[nH]3)CCC12` (stereo not given) it is 46%.
Regarding `COc1cccc(C2CC(C)(O)Oc3cc4c(cc32)OCO4)c1` (stereo not given), the growth inhibition was 16%.
On the same count and under the same terms, the figure for `N/C(=N\N=C\c1cc(I)cc(I)c1O)NO` is 96% (active); for `Cc1ccc2nn(-c3ccc(O)cc3)nc2c1` it is 42%.
In the case of `COC(=O)C1=C(NC(=O)Nc2ccc(Cl)cc2)OC(C)(C)C1c1ccc(Cl)cc1` (stereo not given), the growth inhibition was 94% (active).
Same read-out and setting: under `CCCC/C=C\CCCCCCCCCC1=C(O)C(=O)C=C(OC)C1=O` stands 89% (active).
Turning to `Cc1nn(C(=O)c2ccccc2O)c2c1C(c1ccco1)SC(N)=N2` (stereo not given), the growth inhibition was 59%.
As to `CC1=C(CO)C(=O)O[C@@H]([C@@H](C)[C@H]2CC[C@H]3[C@@H]4C[C@@H](O)C5=CC=CC(=O)[C@]5(C)[C@H]4CC[C@]23C)C1`, the growth inhibition was 49%.
On the same count and under the same terms, the figure for `O=C(CNC(=O)Nc1ccc(NC(=O)NCC(=O)Nc2ccc(C3=NCCN3)cc2)cc1)Nc1ccc(C2=NCCN2)cc1` is -3%.

The same assay, now with this note: S. cerevisiae mec2-1 strain, at 50.0 µM, stronger effect = higher value.
As to `CCCCCCCCCCS(=O)(=O)Nc1ccc(C(=O)NN)cc1`, the growth inhibition was 71% (active).
On to `ON(C(=Nc1ccc(Cl)cc1)c1ccccc1)c1ccccc1`, for which the growth inhibition is 99.2% (active).
Turning to `Cc1ccc(-c2c(N)[n+]([O-])c3ccccc3[n+]2[O-])cc1`, the growth inhibition is 99.3% (active).
Still for that read-out and setting: the figure for `NC(=O)C12OC3CC(CC(C3)O1)O2` is 11.4%; for `C=C(C)[P+](C)(c1ccccc1)c1ccccc1` it is 0.95%.
Take `CCC(C)SC1SCC2C(=O)N(C)C3(CC3C)C(=O)OCC(NC(=O)c3nc4ccccc4cc3O)C(=O)NC(C)C(=O)N(C)C1C(=O)N(C)C1(CC1C)C(=O)OCC(NC(=O)c1nc3ccccc3cc1O)C(=O)NC(C)C(=O)N2C` (stereo not given): the growth inhibition was 91.9% (active).
In the case of `COc1ccc2ccc(=O)oc2c1CC=C(C)C`, the growth inhibition was 37.6%.
The same measure, in the same setting: the figure for `O=c1ccn(C2OC(COC(c3ccccc3)(c3ccccc3)c3ccccc3)C(O)C2O)c(=O)[nH]1` (stereo not given) is 92.9% (active); for `O=C1C(=O)C(Cc2ccccc2)(c2ccccc2)C(=O)N1c1ccccc1` (stereo not given) it is 6.25%; for `CCC(O)C(O)(c1ccccc1)c1nc2ccccc2s1` (stereo not given) it is 5.9%.
Take `c1ccc(-n2ncc3ccc4cccn4c32)cc1`: the growth inhibition was 38.1%.
On to `O=C(c1ccc([N+](=O)[O-])cc1)C(Br)C(Br)c1ccnc2ccccc12` (stereo not given), for which the growth inhibition was 99.1% (active).
In the case of `[Cl][Sn]1([Cl])[CH2]CC[CH2][Sn]([Cl])([Cl])[CH2]CC[CH2][Sn]([Cl])([Cl])[CH2]CC[CH2][Sn]([Cl])([Cl])[CH2]CC[CH2]1`, the growth inhibition is 83.3% (active).
Consider `Nc1ccc(O)c(=O)cc1`, for which the growth inhibition was 45.1%.
On to `CC(C)c1cc(C(=O)[O-])c(O)c(C(C)C)c1.CC(C)c1cc(C(=O)[O-])c(O)c(C(C)C)c1.CC(C)c1cc(C(=O)[O-])c(O)c(C(C)C)c1.CC(C)c1cc(C(=O)[O-])c(O)c(C(C)C)c1.CC(C)c1cc(C(=O)[O-])c(O)c(C(C)C)c1.CC(C)c1cc(C(=O)[O-])c(O)c(C(C)C)c1.[Cu+2].[Mn+2].[Mn+2]`, for which the growth inhibition was 50.5%.
`CC1=C(C(=O)Nc2cccc(C(F)(F)F)c2)C(c2ccccc2F)C(C(=O)Nc2cccc(C(F)(F)F)c2)=C(C)N1`: the growth inhibition was 78.9% (active).
Consider `O=C(c1ccccc1)C(C(=O)c1ccccc1)c1ccc2ccccc2n1`, for which the growth inhibition was 2.75%.
The same measure, in the same setting: under `NC(=S)N1N=C2c3ccccc3CC[C@H]2[C@@H]1c1cccs1` stands 34.4%.
Take `O=CC(O)CN1CCCC1` (stereo not given): the growth inhibition is 53.2%.
On the same count and under the same terms, the figure for `CCCCCN(CCCCC)CC(C)(C)C(O)c1ccc(OC)c2ccccc12` (stereo not given) is 47.6%.
As to `CSC(=S)n1nc(-c2cccs2)c(N=Nc2ccccc2)c1C(F)(F)F`, the growth inhibition was 96.8% (active).
`CC(O)C1CCCC[N+]1(C)C` (stereo not given): the growth inhibition was -6.9%.
Same read-out and setting: the figure for `CCCCCCCCCCCC(=O)N(CCOC(=O)c1ccco1)CCOC(=O)c1ccco1` is 99% (active); for `CCOC(=O)NC(=S)Nc1ccsc1` it is 11.4%.
Turning to `O=C(O)c1ccc(C(O)(c2ccccc2)c2ccccc2)cc1`, the growth inhibition was 86% (active).
As for `N#CSCCSCc1ccc(Cl)cc1`, the growth inhibition was 99.5% (active).
Regarding `CN(/N=C\c1ccc(Cl)cc1)C(c1ccc(Cl)cc1)N(C)/N=C/c1ccc(Cl)cc1` (stereo not given), the growth inhibition was 9.5%.
In the case of `CC(C)(C)[Si](C)(C)OCC1OC(n2cc(I)c(N)nc2=O)C(O[Si](C)(C)C(C)(C)C)C1O[Si](C)(C)C(C)(C)C` (stereo not given), the growth inhibition is 60.8%.
Regarding `O=C1C(=O)c2cc(Br)cc([N+](=O)[O-])c2-c2ccc(Br)cc21`, the growth inhibition is 98.3% (active).
Regarding `C(=NCCc1ccccc1)c1ccccc1B1OB(c2ccccc2C=NCCc2ccccc2)OB(c2ccccc2C=NCCc2ccccc2)O1`, the growth inhibition was 99.8% (active).
The same measure, in the same setting: the figure for `O=[N+]([O-])c1ccc(-c2ccccc2Cl)c([N+](=O)[O-])c1` is 95.7% (active); for `CC12CCC(=O)C=C1CCC1C2CCC2(C)C(c3cnc[nH]3)CCC12` (stereo not given) it is 30.1%; for `COc1cccc(C2CC(C)(O)Oc3cc4c(cc32)OCO4)c1` (stereo not given) it is 50.7%.
Take `N/C(=N\N=C\c1cc(I)cc(I)c1O)NO`: the growth inhibition was 95.3% (active).
In the case of `Cc1ccc2nn(-c3ccc(O)cc3)nc2c1`, the growth inhibition was 22.6%.
For the compound `COC(=O)C1=C(NC(=O)Nc2ccc(Cl)cc2)OC(C)(C)C1c1ccc(Cl)cc1` (stereo not given), the growth inhibition was 98% (active).
The same measure, in the same setting: the figure for `CCCC/C=C\CCCCCCCCCC1=C(O)C(=O)C=C(OC)C1=O` is 69.6%.
On the same count and under the same terms, the figure for `Cc1nn(C(=O)c2ccccc2O)c2c1C(c1ccco1)SC(N)=N2` (stereo not given) is 38.8%; for `CC1=C(CO)C(=O)O[C@@H]([C@@H](C)[C@H]2CC[C@H]3[C@@H]4C[C@@H](O)C5=CC=CC(=O)[C@]5(C)[C@H]4CC[C@]23C)C1` it is 46%.
As to `O=C(CNC(=O)Nc1ccc(NC(=O)NCC(=O)Nc2ccc(C3=NCCN3)cc2)cc1)Nc1ccc(C2=NCCN2)cc1`, the growth inhibition is 88.4% (active).
